# About 2,000 (36%) of roughly 5,500 compounds were called active. Inconclusive results (about 18%) are left out. Some of the results follow. Values without a mark were called inactive. Rule as the data show it: active = normalized growth mostly below about 0.91 (no sharp cut-off); inconclusive = no clear call, values can overlap the other calls; inactive = mostly above about 0.92.
# Assay: chemical genetic growth profiling, strain panel (AID 1159580);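 also: tested at 20 µM; growth read once vehicle control cultures reached saturation at 30 °C; 1 = growth at the plate median or of vehicle wells; lower values mean less growth of the strain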
# Settings: S. cerevisiae deletion strains, growth OD
# [1] = locus YHR030C, strain SLT2, active compounds read low
smiles,measurement,setting,value
COC(=O)c1sccc1-c1ccc(C(C)=O)o1,normalized growth,"locus YAL013W, strain DEP1, active compounds read low",0.956
same,normalized growth,"locus YBR229C, strain ROT2, active compounds read low",0.975
same,normalized growth,"locus YDL101C, strain DUN1, active compounds read low",0.953
same,normalized growth,"locus YDL134C, strain PPH21, active compounds read low",0.974
same,normalized growth,"locus YDR150W, strain NUM1, active compounds read low",0.982
same,normalized growth,"locus YEL061C, strain CIN8, active compounds read low",0.949
same,normalized growth,"locus YGR078C, strain PAC10, active compounds read low",0.947
same,normalized growth,[1],0.722
same,normalized growth,"locus YHR087W, strain rtc3, active compounds read low",0.97
same,normalized growth,"locus YJR043C, strain POL32, active compounds read low",0.977
same,normalized growth,"locus YJR075W, strain HOC1, active compounds read low",0.956
same,normalized growth,"locus YKL190W, strain CNB1, active compounds read low",0.976
same,normalized growth,"locus YLR039C, strain RIC1, active compounds read low",0.945
same,normalized growth,"locus YLR058C, strain SHM2 (second series), active compounds read low",0.965
same,normalized growth,"locus YLR085C, strain ARP6, active compounds read low",0.751 (active)
same,normalized growth,"locus YLR262C, strain YPT6, active compounds read low",0.961
same,normalized growth,"locus YML094W, strain GIM5, active compounds read low",0.898
same,normalized growth,"locus YMR219W, strain ESC1, active compounds read low",0.978
same,normalized growth,"locus YMR263W, strain SAP30, active compounds read low",0.977
same,normalized growth,"locus YNL153C, strain GIM3, active compounds read low",0.982
same,normalized growth,"locus YNL298W, strain CLA4 (second series), active compounds read low",0.841
same,normalized growth,"locus YNL322C, strain KRE1, active compounds read low",0.935 (active)
same,normalized growth,"locus YNR030W, strain Alg12, active compounds read low",0.885 (active)
same,normalized growth,"locus YOL006C, strain TOP1, active compounds read low",0.727 (active)
same,normalized growth,"locus YPL055C, strain LGE1, active compounds read low",0.974
same,normalized growth,"locus YPL241C, strain CIN2, active compounds read low",0.891
same,normalized growth,"locus YPR135W, strain CTF4, active compounds read low",0.773
COC(=O)c1sccc1-c1ccc(/C=C/[N+](=O)[O-])o1,normalized growth,"locus YBL105C, strain PKC1, active compounds read low",0.964
same,normalized growth,"locus YBR135W, strain CKS1, active compounds read low",0.96
same,normalized growth,"locus YBR136W, strain MEC1, active compounds read low",0.968
same,normalized growth,"locus YBR160W, strain CDC28, active compounds read low",0.952
same,normalized growth,"locus YDL017W, strain CDC7, active compounds read low",0.974
same,normalized growth,"locus YDL028C, strain MPS1, active compounds read low",0.959
same,normalized growth,"locus YDL108W, strain KIN28, active compounds read low",0.965
same,normalized growth,"locus YDL214C, strain PRR2, active compounds read low",0.126 (active)
same,normalized growth,"locus YDR052C, strain DBF4, active compounds read low",0.981
same,normalized growth,"locus YDR226W, strain ADK1, active compounds read low",0.961
same,normalized growth,"locus YDR477W, strain SNF1, active compounds read low",0.518 (active)
same,normalized growth,"locus YER123W, strain YCK3, active compounds read low",0.155 (active)
same,normalized growth,"locus YER133W, strain GLC7, active compounds read low",0.121 (active)
same,normalized growth,"locus YFL009W, strain cdc4, active compounds read low",0.718 (active)
same,normalized growth,"locus YFR003C, strain YPI1, active compounds read low",0.966
same,normalized growth,"locus YFR019W, strain FAB1, active compounds read low",0.154 (active)
same,normalized growth,"locus YFR028C, strain CDC14, active compounds read low",0.978
same,normalized growth,"locus YGR040W, strain KSS1, active compounds read low",0.551 (active)
same,normalized growth,"locus YGR052W, strain FMP48, active compounds read low",0.268 (active)
same,normalized growth,"locus YGR092W, strain DBF2, active compounds read low",0.874
same,normalized growth,[1],0.0849 (active)
same,normalized growth,"locus YHR079C, strain IRE1, active compounds read low",0.113 (active)
same,normalized growth,"locus YHR082C, strain KSP1, active compounds read low",0.178 (active)
same,normalized growth,"locus YHR205W, strain SCH9, active compounds read low",0.509 (active)
same,normalized growth,"locus YIL147C, strain SLN1, active compounds read low",0.964
same,normalized growth,"locus YJL095W, strain BCK1, active compounds read low",0.126 (active)
same,normalized growth,"locus YJL128C, strain PBS2, active compounds read low",0.907
same,normalized growth,"locus YJL157C, strain FAR1, active compounds read low",0.14 (active)
same,normalized growth,"locus YJR016C, strain ILV3, active compounds read low",0.974
same,normalized growth,"locus YJR066W, strain TOR1 (second series), active compounds read low",0.0869 (active)
same,normalized growth,"locus YJR066W, strain TOR1, active compounds read low",0.103 (active)
same,normalized growth,"locus YKL048C, strain ELM1, active compounds read low",0.939
same,normalized growth,"locus YKL067W, strain YNK1, active compounds read low",0.185 (active)
same,normalized growth,"locus YKL101W, strain HSL1, active compounds read low",0.886
same,normalized growth,"locus YKL203C, strain TOR2, active compounds read low",0.893
same,normalized growth,"locus YLR113W, strain HOG1, active compounds read low",0.181 (active)
same,normalized growth,"locus YLR133W, strain CKI1, active compounds read low",0.638 (active)
same,normalized growth,"locus YLR403W, strain SFP1, active compounds read low",0.517 (active)
same,normalized growth,"locus YML070W, strain DAK1, active compounds read low",0.111 (active)
same,normalized growth,"locus YMR205C, strain PFK2 (second series), active compounds read low",0.704 (active)
same,normalized growth,"locus YNL006W, strain LST8, active compounds read low",0.958
same,normalized growth,"locus YNL020C, strain ARK1, active compounds read low",0.702 (active)
same,normalized growth,"locus YNL183C, strain NPR1, active compounds read low",0.0989 (active)
same,normalized growth,"locus YNL207W, strain RIO2, active compounds read low",0.977
same,normalized growth,"locus YNL307C, strain MCK1 (second series), active compounds read low",0.823
same,normalized growth,"locus YOL136C, strain PFK27, active compounds read low",0.107 (active)
same,normalized growth,"locus YOR061W, strain CKA2, active compounds read low",0.729
same,normalized growth,"locus YOR119C, strain RIO1, active compounds read low",0.875
same,normalized growth,"locus YOR231W, strain MKK1, active compounds read low",0.135 (active)
same,normalized growth,"locus YOR329C, strain SCD5, active compounds read low",0.965
same,normalized growth,"locus YPL031C, strain PHO85, active compounds read low",0.25 (active)
same,normalized growth,"locus YPL153C, strain RAD53, active compounds read low",0.0913 (active)
same,normalized growth,"locus YPL204W, strain HRR25, active compounds read low",0.091 (active)
same,normalized growth,"locus YPL209C, strain IPL1, active compounds read low",0.969
same,normalized growth,"locus YPL256C, strain CLN2, active compounds read low",0.147 (active)
same,normalized growth,"locus YPR025C, strain CCL1, active compounds read low",0.955
same,normalized growth,"locus YPR106W, strain ISR1, active compounds read low",0.959
same,normalized growth,"locus YPR111W, strain DBF20, active compounds read low",0.961
same,normalized growth,"strain NNK1, active compounds read low",0.963

# Source: PubChem BioAssay AID1159580 (chemical genetic matrix, 2015)
